Compound activity: PubChem, National Center for Advancing Translational Sciences (NCATS)
Rows were chosen to be rich in hits. Some 6.5% of all compounds tested hit in one or more screens of this group.
MARV entry inh = Marburg virus entry inhibition. Potency, µM (top dose mostly 37.8 µM), most hits filed as inhibitors. hit rate 1.8% among 300,000. AID 540276. Marburg virus pseudotyped entry inhibition, cell reporter; calls by dose curve; tested in HEK293 cells
Lassa entry inh = Lassa virus entry inhibition; Lassa virus pseudotype entry inhibition, cell reporter; hit rate 1.2% among 300,000; Potency, µM (top dose mostly 37.9 µM), usual class: inhibitors; AID 540256; calls by dose curve; tested in HEK293 cells; further: nearly all actives have a fitted effect of over 50% in size
FMDV antiviral = blocks foot and mouth disease virus | FMDV antiviral cell-based qHTS | hit rate 1.2% among 410,000 | Potency, µM (top dose mostly 57.9 µM), usual class: inhibitors | AID 1159524; calls by dose curve; tested in HEK293T cells; further: read-out not given here; nearly all actives have a fitted effect of over 45% in size
HCMV inh = blocks human cytomegalovirus replication; HFF cells, HCMV-luciferase reporter, 72 h; stronger effect = lower value; activity change, negative = inhibition, % at 57.5 µM; hit rate 4.5% among 410,000; in the data active means activity change below about -60%; inconclusive means no clear call, values can overlap the other calls; inactive means above about -39%
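Screen run at 2 compound doses on HFFs infected with reporter HCMV, MOI 1 PFU/cell. Luciferase activity from cell lysates at 72 h post infection gave inhibition relative to buffer-only and Salinomycin wells.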
VACV Venus inh = inhibitors of vaccinia virus (Venus reporter); AID 720580; hit rate 0.46% among 330,000; Potency, µM (titrated, usually from 36.5 µM), hits mostly inhibitors; Vaccinia virus Venus reporter expression, fluorescence; calls by dose curve; tested in A549 cells; further: nearly all actives have a fitted effect of over 30% in size
Vaccinia mCherry = vaccinia inhibition (mCherry reporter) | AID 720579 | Potency, µM (titrated, usually from 36.5 µM), actives largely listed as inhibitors | hit rate 0.63% among 310,000 | Vaccinia virus mCherry reporter infection, fluorescence; calls by dose curve; tested in A549 cells; further: nearly all actives have a fitted effect of over 35% in size
Of the large screens only hits and unclear results are named; the others gave an inactive call.

NS(=O)(=O)c1ccc(CCNC(=S)Nc2ccccc2)cc1	none
COc1ccc(CCNC(=O)C2CCCN(Cc3nc(-c4ccccc4C)oc3C)C2)cc1OC (centres undefined)	MARV entry inh inconclusive, FMDV antiviral inconclusive (no result: VACV Venus inh, Vaccinia mCherry)
COc1cc2c(cc1OC)[C@@H]1O[C@](c3ccsc3)(C2)Oc2cc(C)n(Cc3ccccc3)c(=O)c21	none (no result: Lassa entry inh, FMDV antiviral, HCMV inh, VACV Venus inh, Vaccinia mCherry)
CCc1ccc(-c2nc(CN3CCCC(C(=O)NCc4ccc(C)cc4)C3)c(C)o2)cc1 (centres undefined)	Lassa entry inh inconclusive, FMDV antiviral inconclusive, Vaccinia mCherry inconclusive
COCc1c(C(=O)N2CCN(C3CCCC3)CC2)cnn1-c1nccc(-c2cc(C)sc2C)n1	none (no result: MARV entry inh, Lassa entry inh, HCMV inh)
COc1ccc(-n2nc(C(=O)NCC(=O)Nc3cc(C)ccc3OC)c3ccccc3c2=O)c(OC)c1	Lassa entry inh 6.3µM
CO/C=C\C=C/c1nnn(-c2ccc(Cl)cc2)n1	MARV entry inh inconclusive, HCMV inh -64
CCC1(C)Cc2nc3[nH]c(=S)n(-c4ccccc4)c(=O)c3cc2CO1 (centres undefined)	HCMV inh -63
CC(=O)N1CCC[C@@]2(CCN(Cc3ccc(C#N)cc3)C2)C1	none (no result: MARV entry inh, Lassa entry inh, HCMV inh, VACV Venus inh, Vaccinia mCherry)
CN(c1ccc(OC(=O)CN2C(=O)NC3(CCCC3)C2=O)cc1)S(=O)(=O)c1ccccc1	none
Nc1ccc2nc(-c3ccc(Cl)cc3)[nH]c2c1	VACV Venus inh inconclusive, Vaccinia mCherry inconclusive (no result: MARV entry inh, Lassa entry inh)
COCCN1C[C@@H](CO)O[C@@H](n2cnc3c(N4CCN(CCO)CC4)ncnc32)C1	none (no result: MARV entry inh, Lassa entry inh)
CC1CN(CCNC(=O)C2CCCc3c2[nH]c2ccccc32)Cc2ccccc2O1 (centres undefined)	FMDV antiviral inconclusive (no result: MARV entry inh, Lassa entry inh, HCMV inh)
COc1ccc(CCNC(=O)c2ccc(CS(=O)(=O)c3ccc(C)cc3)o2)cc1OC	MARV entry inh inconclusive, Lassa entry inh inconclusive, FMDV antiviral 32µM
O=C(Nc1ccc(C#Cc2ccccc2)cc1)C1CC1	MARV entry inh 2.3µM, Lassa entry inh 4.6µM, HCMV inh -64 (no result: VACV Venus inh, Vaccinia mCherry)
Cc1ccc(C2CC(=O)C=C(NCc3ccccc3)C2)cc1 (centres undefined)	Lassa entry inh inconclusive, VACV Venus inh inconclusive
CCOc1ccc(N(CC(=O)NC2CCCCC2)C(=O)CCCC(=O)Nc2ccccn2)cc1	Lassa entry inh 10µM
CC(C)Nc1nc(Cl)nc(N(C#N)CN2C(=O)c3ccccc3C2=O)n1	MARV entry inh 2.5µM, Lassa entry inh inconclusive, FMDV antiviral inconclusive, HCMV inh inconclusive, VACV Venus inh inconclusive, Vaccinia mCherry inconclusive
COc1cccc(C(=O)C2CCCN(Cc3ccccn3)C2)c1 (centres undefined)	none
Cc1cc(N2CCCCC2)nc(NCc2ccccc2)n1	MARV entry inh 3.2µM, Lassa entry inh inconclusive, FMDV antiviral 32µM, HCMV inh -64, VACV Venus inh inconclusive, Vaccinia mCherry inconclusive
COc1ccc(OC)c(S(=O)(=O)Nc2cccc3ccc(O)cc23)c1	HCMV inh -62
N#Cc1c([N+](=O)[O-])cc([N+](=O)[O-])cc1S(=O)(=O)Cc1ccccc1	MARV entry inh inconclusive, Lassa entry inh 11µM, FMDV antiviral 28µM, HCMV inh -99, VACV Venus inh inconclusive, Vaccinia mCherry inconclusive
COc1ccc(-n2nc(C(=O)NCC(=O)NC3CCCCC3)c3ccccc3c2=O)c(OC)c1	MARV entry inh inconclusive, Lassa entry inh 13µM
CCCC(=O)Nc1ccc(Cl)c(NC(=O)c2cccnc2)c1	none (no result: FMDV antiviral)
COC(=O)CCC(=O)N(CCN(C(=O)CCC(=O)OC)c1ccccc1)c1ccccc1	HCMV inh -95
Cc1cccc(-n2c(C)nc3ccccc3c2=O)c1C	HCMV inh -76.4
Cc1ccc(C(C(=O)NC2CCCCC2)N(C(=O)CCCC(=O)Nc2ccccn2)c2ccc3c(c2)OCCO3)cc1 (centres undefined)	HCMV inh -63 (no result: VACV Venus inh, Vaccinia mCherry)
COc1c(O[C@@H]2O[C@H](CO)[C@@H](O)[C@H](O)[C@H]2O)cc2c(c1OC)-c1ccc(SC)c(=O)cc1C(NC(C)=O)CC2 (some centres undefined)	none (no result: MARV entry inh, Lassa entry inh)
C[C@H](O)[C@@H]1C(=O)N2CCc3c([nH]c4ccccc34)[C@@H]2C[C@@H]1N(C)C(=O)c1cc(Cl)cc(Cl)c1	none (no result: MARV entry inh, Lassa entry inh)
COc1ccc(CCNC(=O)c2ccc(CS(=O)(=O)Cc3ccc(C)cc3)o2)cc1OC	HCMV inh inconclusive (no result: MARV entry inh, Lassa entry inh)
CCOc1ccc(C(=O)Nc2ccc(-c3nc4cc(CC)ccc4o3)cc2)cc1	HCMV inh -74, Vaccinia mCherry inconclusive (no result: MARV entry inh)
Cc1ccc(C2CC(=O)C=C(NCC(C)C)C2)cc1 (centres undefined)	HCMV inh -81.3
Cc1ccc(Cl)cc1NC(=O)N1CCc2cc(S(=O)(=O)N3CCC(C)CC3)ccc21	none
Clc1ccc(-n2cnnn2)cc1	none (no result: VACV Venus inh, Vaccinia mCherry)
C=CCn1c(N/N=C/c2ccc(O)cc2)nc2ccccc2c1=O	HCMV inh -65 (no result: MARV entry inh, Lassa entry inh, VACV Venus inh, Vaccinia mCherry)
